Experimental findings from PubChem BioAssay (NCATS) are described below.

In one experiment the test system is MKL-2. The experiment is described as follows: qHTS assay to identify novel small-molecules to repurpose for Merkel cell carcinoma treatment (AID 1296009). Also: nearly all actives have a fitted effect of over 60% in size. The following applies: MCC and control cell lines, CellTiter-Glo viability, 72 h; series mostly up to 46 µM. In short, it runs like this: (§1)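 Cells exposed to NPC (8-point) and MIPE (11-point) compound dilutions for 72 hr at 37 degree celsius; viability read by CellTiter-Glo luminescence, normalized to no-cell and DMSO in-plate controls.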

The subject of the next experiment is UISO. The experiment is described as above. The following applies: MCC and control cell lines, CellTiter-Glo viability, 72 h; series mostly up to 46 µM. In short, it runs like this:
as §1

Another experiment deals with C33A. Description: Primary qHTS to identify gynecologic anti-cancer compounds using libraries of approved drugs and bioactive compounds (AID 1345084). Also: nearly all actives have a fitted effect of over 55% in size. Particulars: Gynecologic cancer cell panel viability, ATPlite luminescence, 48 h; series mostly up to 57.5 µM. In a few lines: (§2)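 Measured: luminescence after ATPlite addition (15 min, RT). Exposure: 48 h, 37 C, 5% CO2.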
For orientation: Quantitative high-throughput screening tests each substance at several concentrations.

In the next experiment the test system is Es-2. The description is as above. Particulars: Gynecologic cancer cell panel viability, ATPlite luminescence, 48 h; series mostly up to 57.5 µM. In a few lines: as §2
For orientation: Cellular ATP, detected with luciferase, serves as a proxy for viable cell number.

The test system of another experiment is HeLa. The experiment is described as above. Particulars: Gynecologic cancer cell panel viability, ATPlite luminescence, 48 h; series mostly up to 57.5 µM. In a few lines:
as §2

The next experiment deals with Hek293T. The description is as above. Particulars: Gynecologic cancer cell panel viability, ATPlite luminescence, 48 h, control line for the selectivity index; series mostly up to 57.5 µM. In short, it runs like this: as §2
The next experiment concerns JEG-3. The description is as above. Particulars: Gynecologic cancer cell panel viability, ATPlite luminescence, 48 h; series mostly up to 57.5 µM. In a few lines: as §2
A further experiment has as its system OV90. Described as above. Particulars: Gynecologic cancer cell panel viability, ATPlite luminescence, 48 h; series mostly up to 57.5 µM. In a few lines: as §2
For the next experiment, the system named is PA-1. Described as above. Particulars: Gynecologic cancer cell panel viability, ATPlite luminescence, 48 h; series mostly up to 57.5 µM. In a few lines: as §2
In the next experiment the test system is Tov112D. The experiment is described as above. The following applies: Gynecologic cancer cell panel viability, ATPlite luminescence, 48 h; series mostly up to 57.5 µM. In a few lines:
as §2

A short description of experiment [1]: qHTS assay to identify inhibitors of the type 1 interferon - major histocompatibility complex class I in skeletal muscle: Counter screen cell viability and HiBit confirmation (AID 1347412). As to activity change, negative = inhibition: % is scaled to controls: 0 for no effect and ±100 for the full control effect. As to all read-outs here: nearly all actives have a fitted effect of over 60% in size. Particulars: iHSKM muscle cells + IFN-b, HiBiT or CellTiter-Glo, 24 h; for activity change, negative = inhibition: at 45.9 µM (top of the series). In a few lines: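 Human myoblast knock-in line, 4.0 ng/ml IFN-beta stimulation, 24 h compound treatment. Endpoints: HiBiT lytic luminescence (HLA-B level) and CellTiter Glo (ATP). Dosing 12 concentrations, 3-fold steps, 46 uM highest final.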

For another experiment, the system named is CAOV3. Description: Primary qHTS to identify gynecologic anti-cancer compounds using libraries of approved drugs and bioactive compounds (AID 1345084). Also: nearly all actives have a fitted effect of over 55% in size. Particulars: Gynecologic cancer cell panel viability, ATPlite luminescence, 48 h; series mostly up to 57.5 µM. In a few lines:
as §2

A further experiment relates to Tov-21-G. Described as above. The following applies: Gynecologic cancer cell panel viability, ATPlite luminescence, 48 h; series mostly up to 57.5 µM. In a few lines: as §2
In another experiment the test system is SKOV3. The description is as above. The following applies: Gynecologic cancer cell panel viability, ATPlite luminescence, 48 h; series mostly up to 57.5 µM. In a few lines:
as §2

Experiment [2] in a line: Drug repurposing screens with cells derived from glioblastoma tumor samples (AID 1345199). Also: nearly all actives have a fitted effect of over 40% in size. The following applies: GBM patient neurospheres viability, ATP luminescence, 48 h. In short, it runs like this:
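Four patient lines of CD133+ GBM neurospheres were screened at several concentrations; hits were retested in those lines plus three slower-growing GBM lines, using 48-hour treatment and ATP-based viability.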

Inconclusive results are not listed. Values without a mark were called inactive. Activity calls are given as the source filed them. Calls follow the shape of the dose curve; as a rule, active = well fitted curve in the direction sought with a large enough effect; inconclusive = small, poorly fitted or top-dose-only effect, or another doubt; inactive = no such curve, though single readings can be large; an effect the other way counts as inactive or inconclusive.
Potency is read from the fitted curve at half-maximal effect.

As for `CC(C)CC(=O)Nc1n[nH]c2c1CN(C(=O)C1CCN(C)CC1)C2(C)C`, the Potency was 2.64 µM (active) in the experiment on MKL-2; 5.26 µM (active) in the experiment with UISO; 6.31 µM (active) with C33A; 7.08 µM (active) in the experiment with Es-2; 3.16 µM (active) in the experiment with HeLa; 3.98 µM (active) with Hek293T. Moreover, the Potency is 7.94 µM (active) with OV90, 0.447 µM (active) with PA-1, 7.94 µM (active) with Tov112D and 0.701 µM (active) in experiment [1] (HiBiT). Also, in the experiment on JEG-3, the Potency entry was “inactive”. Besides, the activity change, negative = inhibition in [1] (Viability) was 10.8%.

For the molecule `COc1cc(C)c(Sc2cnc(NC(=O)c3ccc(CNC(C)C(C)C)cc3)s2)cc1C(=O)N1CCN(C(C)=O)CC1` (centres undefined), the Potency entry with MKL-2, with C33A, in the experiment on Es-2, with Hek293T, in the experiment on JEG-3 and in the experiment with OV90 was “inactive” throughout. Besides, the Potency was 18.7 µM (active) in the experiment on UISO and 22.4 µM (active) with PA-1.

In the case of `CC(C)c1cc(C(=O)N2Cc3ccc(CN4CCN(C)CC4)cc3C2)c(O)cc1O`, in the experiment on MKL-2, the Potency entry was “inactive”. Further, the Potency in the experiment with UISO was 0.469 µM (active); with CAOV3, 3.98 µM (active); with OV90, 0.501 µM (active); in the experiment on PA-1, 0.501 µM (active); with Tov-21-G it was 0.355 µM (active).

With `COc1ccc(OC)c(-c2nnc3ccc(-c4ccc(OC)c(O[C@@H]5CCOC5)c4)nn23)c1`, the figures for the Potency in the experiment on MKL-2 and in the experiment on HeLa were 18.7 µM (active) and 22.4 µM (active), respectively. The Potency result in the experiment on OV90 is “inactive”.

Take `CCOC(=O)C1=C(C)NC2=C(C(=O)CC(C)(C)C2)C1c1ccc(-c2ccccc2)cc1` (centres undefined): the Potency in the experiment with MKL-2 was 2.35 µM (active); with Hek293T, 28.2 µM (active); with SKOV3 it was 10 µM (active); in the experiment on Tov112D it was 31.6 µM (active); in experiment [1] (HiBiT), 2.49 µM (active). Besides, the Potency entry in the experiment with UISO, with JEG-3 and in the experiment on OV90 was “inactive” throughout. Further, the activity change, negative = inhibition in experiment [1] (Viability) was -16.2%.

Regarding `CC(C)(O)c1cc2nc(-c3cnc(N)nc3)nc(N3CCOCC3)c2s1`, in the experiment with MKL-2, the Potency entry was “inactive”. The Potency is 3.55 µM (active) in the experiment on C33A; 3.98 µM (active) in the experiment with HeLa; 2 µM (active) with Hek293T; 2.82 µM (active) in the experiment on OV90; 8.91 µM (active) with PA-1; 3.16 µM (active) in the experiment with Tov-21-G.

In the case of `COC(=O)C1=C(C)NC(C)=C(C(=O)OCCN2CCN(C(c3ccccc3)c3ccccc3)CC2)C1c1cccc([N+](=O)[O-])c1` (centres undefined), the Potency is 3.16 µM (active) in experiment [2] (tumour line A), 16.4 µM (active) in experiment [2] (tumour line C) and 15.8 µM (active) in experiment [2] (tumour line D).

As to `Cc1ccc(C(=O)Nc2ccc(CN3CCN(C)CC3)c(C(F)(F)F)c2)cc1C#Cc1cnc2cccnn12`, the Potency in experiment [1] (Viability) is 15.7 µM (active).
